Results: PubChem BioAssay (NCATS)
Results filed as inconclusive are left out. Active and inactive are the calls of the source. Calls follow the shape of the dose curve; as a rule, active = well fitted inhibition curve with a large enough effect; inconclusive = small, poorly fitted or top-dose-only effect; inactive = flat fitted curve, though single readings scatter.

System: KB-3-1
Test: Cytotoxic Profiling of Annotated Libraries Using Quantitative High-Throughput Screening (AID 1296008); also: nearly all actives have a fitted effect of over 60% in size
Conditions: Five cell lines viability, CellTiter-Glo ATP luminescence, 48-72 h; max response: active compounds read low
Method in brief: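 Cytotoxicity was measured as CellTiter-Glo ATP luminescence, read after 10 min at room temperature. Compound treatment of the cells lasted 48 or 72 hr at 37 degrees Celsius in a qHTS format.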
% is scaled to controls: 0 for no effect and ±100 for the full control effect; potency is read from the fitted curve at half-maximal effect.

SMILES	Potency	max response
CCCCC(=O)OCC(=O)[C@]1(O)Cc2c(O)c3c(c(O)c2[C@@H](O[C@H]2C[C@H](NC(=O)C(F)(F)F)[C@H](O)[C@H](C)O2)C1)C(=O)c1c(OC)cccc1C3=O	8.2 µM (active)	
CCCCCCCCCCCC[n+]1ccc2ccccc2c1	14.6 µM (active)	
O=C(Nc1cccc(C(F)(F)F)c1)c1cc(Br)cc(Br)c1O	16.4 µM (active)	
CCOC(=O)O[C@]1(C(=O)COC(=O)CC)CC[C@H]2[C@@H]3CCC4=CC(=O)C=C[C@]4(C)[C@H]3[C@@H](O)C[C@@]21C		0.126% (inactive)
CCC(=O)NCCC1CCc2ccc3c(c21)CCO3 (stereo not given)		-7.29% (inactive)
OCCO[C@@H]1[C@@H](O)[C@H](O)[C@@H](CO)O[C@@H]1O		22% (inactive)
O=C(O)CCC(=O)C(=O)O		-11.9% (inactive)
CO[C@H]1C[C@@H]2CC[C@@H](C)[C@@](O)(O2)C(=O)C(=O)N2CCCC[C@H]2C(=O)O[C@H]([C@H](C)C[C@@H]2CC[C@@H](OCCO)[C@H](OC)C2)CC(=O)[C@H](C)/C=C(\C)[C@@H](O)[C@@H](OC)C(=O)[C@H](C)C[C@H](C)/C=C/C=C/C=C/1C		-27.1% (inactive)
CC[C@@H](C(=O)[C@@H](C)[C@@H](O)[C@H](C)CCc1ccc(C)c(O)c1C(=O)O)[C@H]1O[C@](CC)([C@H]2CC[C@](O)(CC)[C@H](C)O2)C[C@@H]1C		10.1% (inactive)
Cc1cc(CC(C)CC(C)(C)C)n(O)c(=O)c1 (stereo not given) (tested in a mixture with another compound)		29.3% (inactive)
